Measured values as given in article PMC4552634, “A New Set of Chemical Starting Points with Plasmodium falciparum Transmission-Blocking Potential for Antimalarial Drug Discovery” (PLoS ONE, 2015).
In all, about 13,000 compounds went through this assay and about 3,200 (25%) showed an effect of 50% or more. The list shows a part of the results.

System: P. falciparum stage V gametocytes
Parameters: BacTiter-Glo ATP luminescence viability of purified stage V gametocytes in 384-well plates, per cent inhibition versus DMSO
Details: 48 h, 5 µM; inhibitor

Structure (SMILES) | % Inhibition
O=C(CCc1ccccc1)N[C@H](Cc1c[nH]c2ccccc12)C(=O)N1CCC(NCc2ccc3c(c2)Cc2ccccc2-3)CC1 [TCMDC-135353] | 27.37%
O=C(c1cc2c(s1)-c1cccc(Cl)c1SC2)N1CCN(c2ccncc2)CC1 [TCMDC-133145] | 30.1%
Cc1nc2c(c(O)c1Cl)-c1ccc(Oc3cccc(C(F)(F)F)c3)cc1C2=O [TCMDC-136021] | 8.301%
CC(C)(C)c1nn(-c2ccccc2)c2[nH]c(=O)c(CNCCc3ccccc3)cc12 [TCMDC-125381] | 14.37%
COc1ccc(CCNCCCCCCNCCc2ccc(Cl)cc2)c(Cl)c1OC [TCMDC-131272] | 114.1%
c1cc(CNCCN2CCNCC2)cc(-c2cccc(-c3nc4ccccc4[nH]3)c2)c1 [TCMDC-132859] | 95.66%
O=C(C1CC1)N1c2ccccc2CCc2ccccc21 [TCMDC-123880] | 17.87%
CC(C)C(C(=O)Nc1ccc(S(=O)(=O)N(C)C)cc1)c1ccc(Cl)cc1 (stereo not drawn) [TCMDC-125113] | 56.45%
CC(C)(CNC(=O)[C@@H]1CCCCN1)c1nc(-c2ccc(Cl)c(O)c2)c(-c2ccncc2)[nH]1 [TCMDC-141079] | -69.36%
NC(=O)c1sc(-n2cnc3ccc(OCC4CCNCC4)cc32)cc1OCc1ccccc1C(F)(F)F [TCMDC-135173] | 107%
CC(C)(C)c1ccc(CN2CCC(CNC(=O)c3cc(-c4cccc(Cl)c4)cs3)C2)cc1 (centres unmarked) [TCMDC-134446] | 98.88%
O=C(CSc1n[nH]c(=O)n1Cc1ccccc1)Nc1ccccc1-c1ccccc1 [TCMDC-123557] | 0.01985%
O=C(Nc1ccc(CN2CCN(S(=O)(=O)c3cccc(Cl)c3)CC2)cc1)c1cccs1 [TCMDC-136319] | 27.89%
CCN(CC)CCCN(C(=O)Nc1cc(F)cc(F)c1)c1nc(-c2ccc(F)cc2)cs1 [TCMDC-136665] | -54.99%
COc1nc2c(N3CCN(CCNCc4ccc5c(n4)NC(=O)CS5)CC3)ccnc2cc1F [TCMDC-135193] | -2.167%
C/C=C1/CN2CC[C@H]1C[C@H]2[C@H](O)c1ccnc2ccc(OC)cc12 [TCMDC-138265] | 0.1494%
CCCCN(CCCC)Cc1cc(N(C)c2ccc([N+](=O)[O-])cn2)ccc1O [TCMDC-137484] | -6.258%
CC(C)(C)c1ccc(NC(=O)c2cccc(CN3CCCN(Cc4cccc(Cl)c4)CC3)c2)cc1 [TCMDC-135982] | -61.3%
COC(=O)c1ccc(N2CCN(CCCCNC(=O)c3ccc(NC(=O)c4ccc(Cl)cc4)cc3)CC2)c(OC)c1 [TCMDC-138526] | 7.636%
COc1ccc(S(=O)(=O)NCCCC2CCN(CCCCCNC(=O)C=Cc3ccc(Cl)c(Cl)c3)CC2)cc1 [TCMDC-139587] | 105.9%
Cc1noc(C)c1-c1cccc(CNCc2ccc(-c3cccc(-c4nc5cc(F)ccc5[nH]4)c3)cc2)c1.O=C(O)C(F)(F)F [TCMDC-133060] | 13.66%
COc1ccc(C(=O)CCC(=O)N(CCC2CCCN2C)Cc2ccc(-c3ccc(CNCCc4ccc(S(C)(=O)=O)cc4)cn3)cc2)cc1F (centres unmarked) [TCMDC-141513] | -2.666%

Structure (SMILES) | % Inhibition
CCCCCN1CCC(NS(=O)(=O)c2ccc(C(=O)Nc3cccc(C(F)(F)F)c3)cc2)C1 (centres unmarked) [TCMDC-132771] | 83.46%
Cc1[nH]c(C)c([N+](=O)[O-])c(=O)c1-c1ccc(Oc2ccccc2)cc1 [TCMDC-135779] | 22.46%
Cc1[nH]cnc1Cc1ccc2c(c1O)c1ccccc1n2C [TCMDC-131955] | -82.46%
CN1CCN(c2ccc3nccc(CCN4CCC(NCc5ccc6c(n5)NC(=O)CO6)CC4)c3n2)CC1 [TCMDC-141580] | 8.776%
Cc1ccc(C(=O)Nc2ccc(F)cc2)cc1-c1nc(NC2CC(C)(C)NC(C)(C)C2)nc2c1ccc(=O)n2-c1c(F)cccc1F [TCMDC-135391] | 95.1%
CN1CCN(CC(=O)Nc2cccc(-c3ccc(-c4nc5cc(C(F)(F)F)ccc5[nH]4)s3)c2)CC1 [TCMDC-136977] | -5.014%
CC(=O)Nc1ncc(C(=O)Nc2cccc(-c3ccc(-c4nc5ccccc5[nH]4)cc3)c2)s1 [TCMDC-136917] | 7.51%
CC[C@H]1CN2CC[C@@H]1C[C@@H]2[C@@H](O)c1cc(-c2ccc(F)cc2)nc2ccc(OC)cc12 [TCMDC-141379] | 96.07%
Cc1cccc(Cn2ccc3c(N)nc(N)nc32)c1 [TCMDC-137327] | 54.63%
CCC(C)C(COC(=O)c1cc(OC)c(OC)c(OC)c1)N(C)CCN(C)C(COC(=O)c1cc(OC)c(OC)c(OC)c1)C(C)CC (stereo not drawn) [TCMDC-131453] | 2.796%
COc1cc(/C=C/C(=O)NCC(CCNc2cc(=O)c3ccccc3[nH]2)NCc2cc(Br)cc(Br)c2)cc(OC)c1 (centres unmarked) [TCMDC-140217] | -26.95%
Cc1cc(Nc2ccc3c(c2)CCC3)n2ncnc2n1 [TCMDC-123574] | 8.317%
Cc1ccc(S(=O)(=O)N(CCCN2CCN(C)CC2)Cc2csc(-c3ccc(CNCc4ccccc4)cc3)n2)cc1 [TCMDC-141602] | 64.23%
C[C@H](Cc1ccc(S(=O)(=O)c2ccc(C[C@@H](C)NC[C@H](O)c3cccc(Cl)c3)cc2)cc1)NC[C@H](O)c1cccc(Cl)c1 [TCMDC-131561] | 74.46%
FC(F)(F)c1ccc(Nc2nnnc3ccccc23)cc1 [TCMDC-125603] | 38.58%
COc1ccc2nccc(N3CCC(CCNCc4ccc5c(n4)NC(=O)CO5)CC3)c2n1 [TCMDC-141943] | 5.733%
O=C(c1cccc(-c2cccc(-c3nc4ccccc4[nH]3)c2)c1)N1CCCCC1CN1CCC(O)C1 (centres unmarked) [TCMDC-132311] | -3.438%
CS(=O)(=O)NCCCNCc1cccc(-c2ccc(-c3nc4ccc(C(F)(F)F)cc4[nH]3)cc2)c1 [TCMDC-133079] | -16.43%
CCOc1ccc(N2CCN(CCCCNC(=O)c3ccc(NC(=O)c4ccc(Cl)cc4)cc3)CC2)c(OCC)c1 [TCMDC-138243] | 4.088%
CCOC(=O)C(C)(C)Oc1ccc(C(=C2CC(C)(C)CC(C)(C)C2)c2ccc(O)cc2)cc1 [TCMDC-135525] | -61.64%
O=C(CC1NC(=O)c2ccccc21)Nc1ccc(-c2ccc(-c3nc4ccc(C(F)(F)F)cc4[nH]3)cc2)cc1 (centres unmarked) [TCMDC-137095] | 71.74%
Cc1ccc2sc(N(CCCn3ccnc3)C(=O)c3ccco3)nc2c1C [TCMDC-124922] | 21.61%
